Measured values as given in the supplement of paper PMC12494721.
Where a name gives a salt, the structure may show the parent alone.

Key:
Details in all cases: incubation time: 27 h, anaerobic, 37 °C;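 for the amine columns active = adjusted P below 0.05 in both replicates with a change the same way and a mean fold change under 0.8 or over 1.25; inactive = the rest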
[1] = test system: Clostridium sporogenes DSM 1664; test: growth (OD595) fold change vs plate DMSO controls (fold change (ratio)); higher = more growth
How it was run: (§1)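 Each value is the mean of 2 biological replicates, and fold changes above 1.5 were set to NA. The underlying readings were taken at 595 nm from shaken anaerobic mGAM cultures in 96-well plates after 27 h at 37 °C. They were blank-subtracted, corrected for compound background using 20 µM compound solutions in water, and converted to OD with a calibration factor of 5. Growth is the fold change relative to the median of the plate DMSO controls.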

[2] = test system: Escherichia coli IAI1; test: as above
How it was run: as §1

[3] = test system: Klebsiella aerogenes DSM 30053; test: as above
How it was run: as §1

[4] = test system: Ruminococcus gnavus DSM 108212; test: as above
How it was run: as §1

[5] = test system: Klebsiella aerogenes DSM 30053; test: fold change of Histamine concentration vs plate DMSO controls (fold change (ratio)); higher = more amine produced, active = hit call of the paper (significant change in both replicates, either direction)
How it was run: (§2)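 Amine values are fold changes relative to DMSO-only wells on the same plate. They derive from 27 h, 37 °C anaerobic mGAM cultures of four gut bacterial strains in 80 µL wells, dosed at 20 µM final, or 50 µM final for sweeteners. Extraction of the whole culture, LC–triple-quadrupole MS in dynamic MRM mode, external calibration curves and within-batch drift correction were used, with 2 biological replicates averaged.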

[6] = test system: Clostridium sporogenes DSM 1664; test: fold change of Tryptamine concentration vs plate DMSO controls (fold change (ratio)); higher = more amine produced, active = hit call of the paper (significant change in both replicates, either direction)
How it was run: as §2

[7] = test system: Ruminococcus gnavus DSM 108212; test: as above
How it was run: as §2

[8] = test system: Escherichia coli IAI1; test: fold change of Putrescine concentration vs plate DMSO controls (fold change (ratio)); higher = more amine produced, active = hit call of the paper (significant change in both replicates, either direction)
How it was run: as §2

[9] = test system: Klebsiella aerogenes DSM 30053; test: as above
How it was run: as §2

[10] = test system: Escherichia coli IAI1; test: fold change of Cadaverine concentration vs plate DMSO controls (fold change (ratio)); higher = more amine produced, active = hit call of the paper (significant change in both replicates, either direction)
How it was run: as §2

[11] = test system: Klebsiella aerogenes DSM 30053; test: as above
How it was run: as §2

[12] = test system: Ruminococcus gnavus DSM 108212; test: fold change of 2-Phenylethylamine concentration vs plate DMSO controls (fold change (ratio)); higher = more amine produced, active = hit call of the paper (significant change in both replicates, either direction)
How it was run: as §2

| SMILES | growth [1] | growth [2] | growth [3] | growth [4] | fold change of Histamine concentration [5] | fold change of Tryptamine concentration [6] | fold change of Tryptamine concentration [7] | fold change of Putrescine concentration [8] | fold change of Putrescine concentration [9] | fold change of Cadaverine concentration [10] | fold change of Cadaverine concentration [11] | fold change of 2-Phenylethylamine concentration [12] |
| --- | --- | --- | --- | --- | --- | --- | --- | --- | --- | --- | --- | --- |
| CCOC(=O)[N-]c1c[n+](N2CCOCC2)no1 [Molsidomine] (20 µM) | 0.839 | 1.04 | 0.98 | 0.196 | 1.03 (inactive) | 1.19 (inactive) | 0.153 (active) | 0.994 (inactive) | 1.02 (inactive) | 0.951 (inactive) | 1 (inactive) | 0.14 (active) |
| COC(=O)[C@@H]1[C@H]2C[C@H]3c4[nH]c5ccccc5c4CCN3C[C@@H]2CC[C@@H]1O [Yohimbine hydrochloride] (20 µM) | 1.02 | 1.06 | 1.04 | 0.793 | 0.982 (inactive) | 1.03 (inactive) | 1.01 (inactive) | 1.05 (inactive) | 1.01 (inactive) | 0.989 (inactive) | 1.02 (inactive) | 1.01 (inactive) |
| COc1cnc(NS(=O)(=O)c2ccc(N)cc2)nc1 [Sulfameter] (20 µM) | 0.997 | 0.976 | 0.981 | 1.35 | 1.01 (inactive) | 0.945 (inactive) | 1.03 (inactive) | 1.01 (inactive) | 0.996 (inactive) | 1.03 (inactive) | 0.987 (inactive) | 1.01 (inactive) |
| Cc1ccc(C(=O)c2ccc(CC(=O)O)n2C)cc1 [Tolmetin sodium salt dihydrate] (20 µM) | 1.12 | 0.976 | 1.01 | 0.976 | 1.05 (inactive) | 1 (inactive) | 0.958 (inactive) | 0.949 (inactive) | 1.01 (inactive) | 1 (inactive) | 1 (inactive) | 0.913 (inactive) |
| N=C(N)NS(=O)(=O)c1ccc(N)cc1 [Sulfaguanidine] (20 µM) | 0.947 | 1.07 | 0.963 | 0.676 | 1.04 (inactive) | 1.27 (inactive) | 1.09 (inactive) | 1.2 (inactive) | 0.853 (inactive) | 1.04 (inactive) | 1.05 (inactive) | 1.09 (inactive) |
| CC(COc1ccccc1)NN (stereo unspecified) [Phenoxypropazine dihydrochloride] (20 µM) | 1.06 | 0.99 | 0.988 | 0.995 | 1.05 (inactive) | 0.619 (active) | 1 (inactive) | 1.01 (inactive) | 1.01 (inactive) | 0.965 (inactive) | 1.02 (inactive) | 1.01 (inactive) |
| CCNC(=O)CCC/C=C\C[C@@H]1[C@@H](/C=C/[C@@H](O)CCc2ccccc2)[C@H](O)C[C@@H]1O [Bimatoprost] (20 µM) | 1.07 | 1.06 | 1.02 | 1 | 1.05 (inactive) | 1.02 (inactive) | 0.954 (inactive) | 1.02 (inactive) | 1.03 (inactive) | 1.04 (inactive) | 0.997 (inactive) | 0.919 (inactive) |
| CO/N=C1\CN(c2nc3c(cc2F)c(=O)c(C(=O)O)cn3C2CC2)CC1CN (stereo unspecified) [Gemifloxacin mesylate] (20 µM) | 0.00381 | 0.0388 | 0.126 | 0.376 | 0.0873 (active) | 0.0398 (active) | 0.148 (active) | 0.735 (inactive) | 0.66 (inactive) | 0.223 (active) | 0.992 (inactive) | 0.159 (active) |
| NC[C@H]1O[C@H](O[C@H]2[C@H](O[C@@H]3O[C@H](CO)[C@@H](O)[C@H]3O)[C@@H](O)[C@H](N)C[C@@H]2N)[C@H](N)[C@@H](O)[C@@H]1O [Ribostamycin sulfate salt] (20 µM) | 1.07 | 1.04 | 0.972 | 1.2 | 0.975 (inactive) | 1.02 (inactive) | 0.996 (inactive) | 1.14 (inactive) | 0.994 (inactive) | 0.963 (inactive) | 0.994 (inactive) | 1.03 (inactive) |
| Cc1cccc(C)c1NC(=O)CN1CCN(CCCC(c2ccc(F)cc2)c2ccc(F)cc2)CC1 [Lidoflazine] (20 µM) | 0.947 | 1 | 1.05 | 1.22 | 1.01 (inactive) | 1.04 (inactive) | 0.863 (inactive) | 1.09 (inactive) | 1 (inactive) | 0.995 (inactive) | 0.996 (inactive) | 0.906 (inactive) |
| Nc1nc(F)nc2c1ncn2[C@@H]1O[C@H](CO)[C@@H](O)[C@@H]1O [Fludarabine] (20 µM) | 0.775 | 0.524 | 0.982 | 0.936 | 0.976 (inactive) | 1.04 (inactive) | 0.796 (active) | 0.546 (inactive) | 0.965 (inactive) | 0.91 (inactive) | 1.02 (inactive) | 0.838 (inactive) |
| Nc1nc(N)nc(-c2cc(Cl)ccc2Cl)n1 [Irsogladine maleate] (20 µM) | 1.07 | 1.02 | 0.961 | 1.02 | 0.989 (inactive) | 0.978 (inactive) | 0.959 (inactive) | 1.04 (inactive) | 0.998 (inactive) | 1.06 (inactive) | 0.997 (inactive) | 0.921 (inactive) |
| CC(=O)NC[C@H]1CN(c2ccc(N3CCOCC3)c(F)c2)C(=O)O1 [Linezolid] (20 µM) | 0 | 0.788 | 0.985 | 0.196 | 0.819 (inactive) | 0.0335 (active) | 0.112 (active) | 0.59 (active) | 1 (inactive) | 0.777 (active) | 1 (inactive) | 0.119 (active) |
| NC(=O)C1CO1 (stereo unspecified) [Glycidamide] (20 µM) | 0.988 | 0.992 | 0.998 | 1.06 | 1.05 (inactive) | 0.935 (inactive) | 0.988 (inactive) | 0.993 (inactive) | 1.07 (inactive) | 1.02 (inactive) | 1.02 (inactive) | 0.973 (inactive) |
| CC(=O)N[C@@H](CS)C(=O)O [Acetylcysteine] (20 µM) | 0.935 | 1.07 | 0.967 | 0.985 | 1.14 (inactive) | 1.07 (inactive) | 0.993 (inactive) | 1.03 (inactive) | 1.02 (inactive) | 1.02 (inactive) | 0.987 (inactive) | 1 (inactive) |
| Cc1cccc(C)c1NC(=O)C1CCCCN1C (stereo unspecified) [Mepivacaine hydrochloride] (20 µM) | 1.21 | 1.02 | 1.08 | 0.946 | 0.905 (inactive) | 1.02 (inactive) | 1.06 (inactive) | 1 (inactive) | 0.977 (inactive) | 1 (inactive) | 1.01 (inactive) | 1.05 (inactive) |
| Cc1oncc1C(=O)Nc1ccc(C(F)(F)F)cc1 [Leflunomide] (20 µM) | 1.13 | 0.978 | 1.03 | 0.971 | 1.06 (inactive) | 0.995 (inactive) | 0.998 (inactive) | 1.01 (inactive) | 1.01 (inactive) | 1.08 (inactive) | 1 (inactive) | 1.01 (inactive) |
| NCCc1c[nH]cn1 [Histamine dihydrochloride] (20 µM) | 0.927 | 1.16 | 1.01 | 0.893 | 1.05 (inactive) | 1.05 (inactive) | 1.06 (inactive) | 1.16 (inactive) | 1.02 (inactive) | 0.952 (inactive) | 0.992 (inactive) | 1.05 (inactive) |
| CC[C@H]1OC(=O)[C@H](C)[C@@H](O[C@H]2C[C@@](C)(OC)[C@@H](O)[C@H](C)O2)[C@H](C)[C@@H](O[C@@H]2O[C@H](C)C[C@H](N(C)C)[C@H]2O)[C@](C)(O)C[C@@H](C)/C(=N\OCOCCOC)[C@H](C)[C@@H](O)[C@]1(C)O [Roxithromycin] (20 µM) | 0.00175 | 0.826 | 0.95 | 0.194 | 0.995 (inactive) | 0.0367 (active) | 0.0981 (active) | 0.576 (active) | 0.973 (inactive) | 0.909 (inactive) | 1 (inactive) | 0.123 (active) |
| Cc1cc2c(s1)Nc1ccccc1N=C2N1CCN(C)CC1 [Olanzapine] (20 µM) | 1.16 | 1.13 | 1.04 | 1.19 | 0.961 (inactive) | 0.966 (inactive) | 0.922 (inactive) | 1.04 (inactive) | 0.988 (inactive) | 0.945 (inactive) | 0.999 (inactive) | 0.944 (inactive) |
| Cc1cccc(C)c1OCC(C)N (stereo unspecified) [Mexiletine hydrochloride] (20 µM) | 0.941 | 1.02 | 1.15 | 0.936 | 0.934 (inactive) | 0.991 (inactive) | 1.02 (inactive) | 0.985 (inactive) | 0.998 (inactive) | 1.03 (inactive) | 1.02 (inactive) | 1.07 (inactive) |
| CCCNC(C)C(=O)Nc1ccccc1C (stereo unspecified) [Prilocaine hydrochloride] (20 µM) | 0.947 | 0.973 | 1.02 | 0.708 | 1.07 (inactive) | 0.934 (inactive) | 1.02 (inactive) | 1.01 (inactive) | 1.02 (inactive) | 0.993 (inactive) | 0.988 (inactive) | 1 (inactive) |
| CC[C@H](C)C(=O)O[C@H]1C[C@@H](C)C=C2C=C[C@H](C)[C@H](CC[C@@H]3C[C@@H](O)CC(=O)O3)[C@H]21 [Lovastatin] (20 µM) | 1.13 | 1 | 0.995 | 1.16 | 1.05 (inactive) | 0.945 (inactive) | 0.995 (inactive) | 0.975 (inactive) | 1.02 (inactive) | 1.01 (inactive) | 0.999 (inactive) | 0.984 (inactive) |
